High-throughput results from PubChem BioAssay.
TRb SRC2 PPI: qHTS for Inhibitors of the Interaction of Thyroid Hormone Receptor and Steroid Receptor Coregulator 2; TRbeta-SRC2 peptide binding, fluorescence polarization; receptor liganded with 1 µM T3; AID 1469, 2008; Potency, µM (doses to about 106 µM), inactives show at the top dose activity change, negative = inhibition, hits mostly inhibitors; 280,000 compounds, 0.065% hits;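 further: plate controls were bound peptide for no effect and peptide without receptor for full effect; nearly all actives have a fitted effect of over 50% in size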
Target sequence (P10828 whole entry, looked up): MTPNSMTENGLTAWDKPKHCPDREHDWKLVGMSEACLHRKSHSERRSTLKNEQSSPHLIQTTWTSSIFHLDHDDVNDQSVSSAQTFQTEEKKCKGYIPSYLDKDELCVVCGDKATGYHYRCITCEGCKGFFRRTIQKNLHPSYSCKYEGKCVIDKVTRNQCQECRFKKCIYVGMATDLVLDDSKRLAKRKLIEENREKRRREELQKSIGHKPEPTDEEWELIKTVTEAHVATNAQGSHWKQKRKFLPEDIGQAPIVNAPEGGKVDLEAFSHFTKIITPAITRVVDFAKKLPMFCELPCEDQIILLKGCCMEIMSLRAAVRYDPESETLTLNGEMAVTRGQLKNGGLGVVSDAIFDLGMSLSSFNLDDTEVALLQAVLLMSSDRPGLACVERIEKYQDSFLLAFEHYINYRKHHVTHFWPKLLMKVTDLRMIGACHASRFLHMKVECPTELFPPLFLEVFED
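A fluorescence polarization screen tested compounds at multiple concentrations against complex formation between 0.6 uM TRb ligand-binding domain and 20 nM Texas Red SRC2 peptide, with 1 uM T3 present; readout after 5 hr.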
TR SRC2 fluor cs: Total Fluorescence Counterscreen for Inhibitors of the Interaction of Thyroid Hormone Receptor and Steroid Receptor Coregulator 2; 280,000 compounds, 0.29% hits; Potency, µM (top dose mostly 106 µM), for the others: top-dose fluorescence change, negative = quenching; TRb/SRC2 Texas Red total fluorescence interference; AID 1479, 2009; active means well fitted curve in either direction with a large enough effect; inconclusive means small, poorly fitted or top-dose-only effect
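Human TRβ ligand-binding domain (0.6 uM) and Texas Red SRC2 peptide (20 nM) in Tris buffer with 1 uM T3 and 5% DMSO were incubated with pinned compound for 5 hr at ambient temperature. Total fluorescence was computed as S + 2P (555/632 nm).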
Tau FP inhib: qHTS for Inhibitors of Tau Fibril Formation, Fluorescence Polarization. Microtubule-associated protein tau (Homo sapiens), P10636. K18 P301L tau heparin fibrillization, Alexa594 FP, 6 h. Potency, µM (doses to about 57.7 µM), for the others: at the top dose activity, negative = inhibition, usual class: inhibitors. 280,000 compounds, 0.39% hits; further: nearly all actives have a fitted effect of over 55% in size
Target sequence (P10636 561-689 P618L limits assumed): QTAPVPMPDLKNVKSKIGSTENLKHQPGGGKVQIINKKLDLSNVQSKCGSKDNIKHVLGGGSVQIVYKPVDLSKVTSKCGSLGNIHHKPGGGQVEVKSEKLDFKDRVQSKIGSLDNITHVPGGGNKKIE
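K18 P301L tau (15 uM unlabeled/0.24 uM Alexa 594-labeled, final) + compound + heparin 20 uM final; 100 mM NaOAc pH 7; 6 hr 37 C; ThT 30 uM final added, 1 hr RT; FP ex 555/em 632 nm.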
Tau ThT inhib: qHTS for Inhibitors of Tau Fibril Formation, Thioflavin T Binding | Microtubule-associated protein tau (Homo sapiens), P10636 | recombinant tau K18 P301L, heparin-induced fibrillization, ThT fluorescence | Potency, µM (top dose mostly 57.4 µM), without a hit: at the top dose activity, negative = inhibition, actives largely listed as inhibitors | 270,000 compounds, 2.1% hits; further: nearly all actives have a fitted effect of over 55% in size
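Aggregation was driven by heparin (20 uM final) acting on recombinant tau […] bearing P301L in 100 mM sodium acetate pH 7; fibrils were detected with Thioflavin T.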
Tau fluor cs: Counterscreen qHTS for Inhibitors of Tau Fibril Formation, Fluorescence Polarization; tau K18 P301L Alexa594 fluorescence, heparin fibrillization; Potency, µM (highest dose often 57.7 µM), without a hit: at the highest dose activity change, negative = decrease; 280,000 compounds, 0.93% hits; AID 1463, 2008; further: nearly all actives have a fitted effect of over 55% in size
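Human tau K18 P301L (15 uM unlabeled, 0.24 uM Alexa 594-labeled) in 100 mM sodium acetate pH 7 with 20 uM heparin, 6 hr at 37 C. ThT 30 uM added, 1 hr ambient; Alexa 594 FP and total fluorescence read at 555/632 nm.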
Numbers without * were called inactive; ? = inconclusive; · = no result given; [ ] = dose if it differs, or a comment. The list is not random: actives were taken first. Their share in the collection is about 3%. Unless noted, the call rests on the fitted dose curve; in most records, active means well fitted curve in the direction sought with a large enough effect; inconclusive means small, poorly fitted or top-dose-only effect, or another doubt; inactive means no such curve, though single readings can be large; an effect the other way counts as inactive or inconclusive. Unless noted, on the % scale 0 is the no-effect control and ±100 the full control effect; potency means the concentration at half of the fitted maximal effect.

SMILES | TRb SRC2 PPI | TR SRC2 fluor cs | Tau FP inhib | Tau ThT inhib | Tau fluor cs
CC(=O)NC(NC(=S)Nc1ccc(N=Nc2ccccc2C)cc1C)C(Cl)(Cl)Cl (stereo not given) | -25.6% | 0.6% | -4.7% | ? | ?
COc1ccccc1N1C(=O)C(Cl)=C(Nc2ccccc2O)C1=O | -11.3% | -2.9% | 28.2µM* | 12.6µM* | ?
COc1ccc2oc(=O)c(C(=O)NCCc3c(C)[nH]c4c(C)cccc34)cc2c1 | 7.5% | ? | 11.4% | ? | 15.8µM*[quencher]
CC(=O)N[C@H](C(=O)O)C(C)(C)SN=O | 7.8% | -0.4% | ? | ? | -4.9%
CCOc1ccccc1NC(=O)Cn1nnc2sc3c(c2c1=O)CCC(C(C)(C)C)C3 (stereo not given) | 2.2% | 0.0% | -7.8% | -7.6% | -15.9%
CC1CCCN(C2=C(Cl)C(=O)N(c3cccc(Cl)c3)C2=O)C1 (stereo not given) | -1.3% | 0.0% | 17.8µM* | 14.1µM* | ?
Fc1ccc(C2CC(c3ccco3)=NN2c2ccccc2)cc1 (stereo not given) | -0.6% | 0.2% | 3.5% | 1.1% | 4.3%
C=Cc1ccccc1C=C | 1.2% | -0.9% | · | · | ·
Cc1nc(S/C(=C/c2ccc(-c3cc(Cl)ccc3C)o2)C(=O)O)n[nH]1 | 3.2% | 0.6% | -16.7% | 11.2µM* | -29.3%
C/C(=N\Nc1nnc2c3ccccc3n(C)c2n1)c1ccc(C)o1 | -3.5% | -13.6% | 4.7% | 14.1µM* | -9.5%
Cc1cc(=O)[nH]c(SCC(=O)/C=C2\N(C)c3ccccc3C2(C)C)n1 | 23.0%[53 µM] | 19.5%[53 µM] | ? | ? | 25.1µM*[fluorescent]
COc1ccc(C2=Nn3c(nnc3-c3cccc(OC)c3)SC2)cc1 | -1.2% | -1.6% | · | · | ·
COc1ccc(OC)c(OC)c1 | 5.6%[201 µM] | -1.6%[201 µM] | · | · | ·
O=C(/C=C\Nc1ccc2c(c1)OCO2)c1cccs1 | 6.0% | -0.9% | -5.8% | 2µM* | ?
COc1cccc(CNC(=O)C2CCCN(S(=O)(=O)c3ccc4c(ccn4C)c3)C2)c1OC (stereo not given) | -6.5% | -0.7% | -4.9% | -3.0% | -5.2%
CC(C)c1ccc(NS(=O)(=O)c2ccc3[nH]cc(C(=O)NC4CCCCC4)c(=O)c3c2)cc1 | 1.8% | -2.7% | 3.55µM* | ? | ?
O=C(Nn1c(O)c(C=C2N=c3ccccc3=N2)sc1=S)c1ccc(Cl)cc1 | 2.1% | -0.2% | ? | 11.2µM* | 7.94µM*[quencher]
CCN(CC)c1ccc(/C=C/C(=O)C2C(=O)C=C(C)OC2=O)cc1 (stereo not given) | ? | 31.6µM*[fluorescent] | ? | 3.16µM* | 6.31µM*[fluorescent]
CN1CC=C2C(C#N)=C(N)C(C#N)(C#N)[C@H](c3ccoc3)[C@H]2C1 | ? | 14.6% | ? | 22.4µM* | ?
COC(=O)c1c(C)[nH]c(-c2csc(N)n2)c1C | 4.7% | 1.0% | -13.4% | 25.1µM* | ?
O=C(N/N=C/c1cccc(F)c1)c1cc(-c2ccco2)nc2ccccc12 | 26.6% | 31.6µM*[quencher] | -3.3% | ? | ?
COc1ccc(-c2csc(NNC3=NCCCCC3)n2)cc1 | -3.3% | -1.0% | ? | 25.1µM* | -21.7%
O=C(O)Cc1c(Cl)ccc(Cl)c1Cl | 1.2% | -2.8% | · | · | ·
Cc1ccc(N(CC(O)COCc2ccco2)S(=O)(=O)c2ccc(C)cc2)cc1 (stereo not given) | -8.0% | 0.5% | ? | 31.6µM* | -23.3%
CCCCCC(=O)N/N=C/c1ccc([N+](=O)[O-])o1 | -8.0% | 2.3% | -6.4% | ? | -16.0%
SMILES | TRb SRC2 PPI | TR SRC2 fluor cs | Tau FP inhib | Tau ThT inhib | Tau fluor cs
N/C(=N\OC(=O)c1ccc(Cl)c([N+](=O)[O-])c1)c1ccccn1 | -1.4% | -4.9% | -7.5% | 8.91µM* | ?
CCOC(=O)CNC(=O)O[C@H]1C(=O)c2cc(OC)ccc2O[C@@H]1c1ccc(OC)c(Br)c1 | 2.5% | 0.3% | ? | -13.5% | -11.3%
COc1ccccc1N1CCN(CC(O)COc2c(OC)cccc2OC)CC1 (stereo not given) | -0.8% | -1.2% | ? | 20µM* | ?
COc1ccc(CCNC(=O)CCc2c(C)c3cc4c(C)coc4c(C)c3oc2=O)cc1OC | -1.3% | -0.6% | -4.7% | -10.9% | 1.1%
CC1(c2ccccc2)CC(C)(C)N2C(=O)C3(C(C#N)=C(N)Oc4cc(O)ccc43)c3cccc1c32 (stereo not given) | -11.2% | -1.1% | 25.1µM* | -19.4% | ?
Cc1ccc(OCC(=O)Nc2ccc(OCc3cc(=O)n4cccc(C)c4n3)cc2)cc1C | 0.1% | 0.5% | -0.2% | ? | -6.3%
Cc1ccc(C(C)NC(=O)/C(C#N)=C\c2c(C)[nH]c3ccccc23)cc1 (stereo not given) | 0.9% | 0.2% | 25.1µM* | -15.7% | 10µM*[quencher]
COc1ccc(C2=Nn3c(nnc3-c3ccccc3O)SC2)c(OC)c1 | -0.8% | -1.2% | · | · | ·
COc1cc2c(c(OC)c1OC)-c1c(cc3c(c1OC)OCO3)CC(C)C(C)(O)C2OC(=O)c1ccccc1 (stereo not given) | 11.5% | 2.3% | · | · | ·
CCC(=O)Oc1ccc(/C=C(\C#N)c2nc3ccccc3[nH]2)cc1OC | -13.2% | -24.5% | -4.6% | ? | ?
CC(=O)c1cccc(NC(=O)c2ccc(-n3c(C)nnc3C)cc2)c1 | 1.3% | -12.7% | -7.0% | -1.0% | -0.8%
COc1cccc(NC(=O)Nc2ccc(Cc3ccncc3)cc2)c1 | 1.3% | -6.8% | ? | -1.9% | 15.8µM*[quencher]
O=c1n(Cc2ccccc2)nc2n1-c1ccccc1OC2 | -3.2% | 10µM*[quencher] | -12.6% | -6.9% | -18.1%
O=C(COc1ccc(F)cc1)N(c1ccccn1)C1CCCCC1 | 0.3% | -0.1% | 0.6% | -12.3% | -11.0%
CN(C)c1ccc(NC(=S)NC(=O)/C=C/c2ccco2)cc1 | -5.0% | -2.9% | -12.8% | ? | -23.4%
Cc1nn(-c2ccccc2)c(N)c1N=Nc1ccccc1 | -3.1% | 1.2% | 2.1% | 8.91µM* | ?
COc1cc(/C=N/c2oc(-c3ccccc3)cc2C#N)ccc1O | -5.4% | 0.8% | 8.7% | 15.8µM* | ?
CC(C)CN1C(=O)c2ccc(NC(=O)c3cccs3)cc2C1=O | -14.2% | -1.8% | ? | -9.8% | ?
Cc1ccc(C(=O)O)cc1N=Cc1cc(Br)cc(Br)c1O | -3.0% | -2.9% | -20.9% | 14.1µM* | -9.6%
COc1ccc(Br)cc1C1CC(=O)N2CN(C)CSC2=C1C#N (stereo not given) | -2.3% | 4.3% | ? | ? | -14.6%
Cc1ccc(NS(=O)(=O)c2ccc(Cl)c(C(=O)Nc3ccccc3-c3nc4ccccc4[nH]3)c2)cc1C | 4.5% | -0.3% | 14.1µM* | ? | ?
